Potency data for twelve molecules are collected here from PubChem BioAssay (NCATS).

Structures are written as SMILES. Results filed as inconclusive are left out. Active and inactive are the calls of the source. Calls follow the shape of the dose curve; as a rule, active = well fitted inhibition curve with a large enough effect; inconclusive = small, poorly fitted or top-dose-only effect; inactive = flat fitted curve, though single readings scatter.

Holding throughout (assay): qHTS profiling for inhibitors of Plasmodium falciparum proliferation (AID 504749); also: nearly all actives have a fitted effect of over 60% in size
Holding throughout (settings): P. falciparum in erythrocytes, SYBR Green DNA, 72 h; series mostly up to 28.7 µM

Experiment [1] deals with AA1029. The method, boiled down: (§1)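 P. falciparum-infected erythrocytes (0.3% parasitemia, 2.5% hematocrit final) were exposed to compounds for 72 h at 37 C in 5% CO2, then lysed with SYBR Green buffer overnight at room temperature; parasite DNA fluorescence was normalized to artemisinin and DMSO controls.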
Experiment [2] deals with ATS95. In outline:
as §1

Experiment [3] deals with C2A. The method, boiled down: as §1
The subject of experiment [4] is CP211. The method, boiled down: as §1
The subject of experiment [5] is CP215. The method, boiled down: as §1
Experiment [6] concerns CP217. In outline: as §1
In experiment [7] the test system is CP250. In outline:
as §1

The test system of experiment [8] is CP252. The method, boiled down:
as §1

Experiment [9] has as its system CP256. The method, boiled down:
as §1

Experiment [10] has as its system CP260. The method, boiled down:
as §1

Experiment [11] has as its system CP262. The method, boiled down:
as §1

Experiment [12] deals with CP265. In outline:
as §1

Experiment [13] relates to CP291. The method, boiled down:
as §1

The test system of experiment [14] is CP315. In outline:
as §1

Experiment [15] deals with Dd2. The method, boiled down: as §1
Experiment [16] relates to FAB9. The method, boiled down: as §1
Experiment [17] has as its system ICS. The method, boiled down: as §1
For experiment [18], the system named is N140. The method, boiled down: as §1
Experiment [19] concerns SC27B. The method, boiled down:
as §1

Experiment [20] concerns TAB165. In outline:
as §1
Potency is read from the fitted curve at half-maximal effect.

As to `Cc1ccc(Nc2ncccc2C(=O)O)cc1C`, the Potency result in experiment [1], in [2], in experiment [3], in experiment [4], in experiment [5] and in [6] was “inactive” throughout. Moreover, the Potency entry in experiment [7], in experiment [8], in [9], in [10], in experiment [11] and in experiment [12] was “inactive” each time. The Potency entry in experiment [13], in experiment [14], in experiment [15], in [16], in experiment [17] and in experiment [18] was “inactive” each time. For the same molecule, the Potency entry in experiment [19] and in experiment [20] was “inactive” throughout.

For the molecule `CCN1CCN(C(=O)NC(C(=O)NC2C(=O)N3C(C(=O)O)=C(CSc4nnnn4C)CSC23)c2ccc(O)cc2)C(=O)C1=O` (stereo not given), the Potency result in experiment [1], in experiment [2], in experiment [3], in [4], in experiment [5] and in [6] was “inactive” in each case. The Potency entry in experiment [7], in experiment [8], in experiment [9], in experiment [10], in experiment [11] and in [12] was “inactive” each time. In addition, the Potency entry in [13], in [14], in experiment [15], in [16], in [17] and in experiment [18] was “inactive” each time. Further, the Potency entry in experiment [19] and in experiment [20] was “inactive” throughout.

As for `CCCCC/C(C=O)=C/c1ccccc1`, the Potency result in experiment [1], in experiment [2], in experiment [3], in [4], in experiment [5] and in experiment [6] was “inactive” each time. For the same molecule, the Potency entry in experiment [7], in experiment [8], in experiment [9], in [10], in experiment [11] and in [12] was “inactive” throughout. The Potency entry in experiment [13], in experiment [14], in experiment [15], in experiment [16], in experiment [17] and in experiment [18] was “inactive” throughout. The Potency entry in [19] and in experiment [20] was “inactive” each time.

For `CCN(CC)C(=O)Nc1ccc(OC[C@H](O)CNC(C)(C)C)c(C(C)=O)c1`, the Potency entry in experiment [1], in experiment [2], in experiment [3], in experiment [4], in experiment [5] and in experiment [6] was “inactive” in each case. Moreover, the Potency result in experiment [7], in experiment [8], in [9], in experiment [10], in [11] and in experiment [12] was “inactive” throughout. Besides, the Potency entry in experiment [13], in experiment [14], in experiment [15], in experiment [16], in [17] and in experiment [18] was “inactive” in each case. The Potency result in experiment [19] and in experiment [20] was “inactive” in each case.

Consider `C/C1=C2/[N-]C(C(CC(N)=O)[C@@]2(C)CCC(=O)NCC(C)OP(=O)([O-])O[C@H]2[C@@H](O)[C@@H](n3cnc4cc(C)c(C)cc43)O[C@@H]2CO)[C@]2(C)N=C(/C(C)=C3N=C(/C=C4N=C1C(CCC(N)=O)C\4(C)C)[C@@H](CCC(N)=O)[C@]\3(C)CC(N)=O)[C@@H](CCC(N)=O)[C@]2(C)CC(N)=O.CC(=O)O.[Co]` (stereo not given in full), for which the Potency entry in [1], in experiment [2], in experiment [3], in experiment [4], in [5] and in experiment [6] was “inactive” each time. Further, the Potency result in experiment [7], in experiment [8], in [9], in experiment [10], in experiment [11] and in experiment [12] was “inactive” throughout. The Potency entry in experiment [13], in experiment [14], in [15], in experiment [16], in [17] and in experiment [18] was “inactive” throughout. The Potency entry in [19] and in experiment [20] was “inactive” throughout.

As for `CCCCCCCCCCCC(=O)OCC(O)C1OCC(O)C1O` (stereo not given), the Potency entry in experiment [1], in experiment [2], in experiment [3], in [4], in experiment [5] and in experiment [6] was “inactive” each time. Further, the Potency entry in experiment [7], in experiment [8], in experiment [9], in experiment [10], in experiment [11] and in [12] was “inactive” each time. Moreover, the Potency result in experiment [13], in experiment [14], in experiment [15], in experiment [16], in experiment [17] and in experiment [18] was “inactive” throughout. For the same molecule, the Potency result in experiment [19] and in experiment [20] was “inactive” each time.

For `CCCC[C@H](O)c1ccccc1`, the Potency entry in experiment [1], in experiment [2], in [3], in experiment [4], in [5] and in experiment [6] was “inactive” throughout. For the same molecule, the Potency entry in experiment [7], in experiment [8], in [9], in experiment [10], in experiment [11] and in experiment [12] was “inactive” in each case. In addition, the Potency result in experiment [13], in experiment [14], in experiment [15], in experiment [16], in experiment [17] and in experiment [18] was “inactive” throughout. The Potency entry in [19] and in [20] was “inactive” in each case.

As to `CCC(C(=O)O)C1OC(C(C)C(O)C(C)C(=O)C(CC)C2OC3(C=CC(O)C4(CCC(C)(C5CCC(O)(CC)C(C)O5)O4)O3)C(C)CC2C)C(C)CC1C` (stereo not given), the Potency was 158 nM (active) in [1]; 178 nM (active) in [2]; 126 nM (active) in experiment [3]; 67.5 nM (active) in experiment [4]; 60.1 nM (active) in experiment [5]; 178 nM (active) in experiment [6]. Further, the Potency is 199 nM (active) in experiment [7]; 141 nM (active) in experiment [8]; 199 nM (active) in [9]; 112 nM (active) in experiment [10]; 536 nM (active) in experiment [11]; 224 nM (active) in [12]. In addition, the Potency is 60.1 nM (active) in experiment [13]; 33.8 nM (active) in experiment [14]; 100 nM (active) in experiment [15]; 282 nM (active) in experiment [16]; 89.1 nM (active) in experiment [17]; 141 nM (active) in experiment [18]. Besides, the Potency is 89.1 nM (active) in experiment [19] and 158 nM (active) in experiment [20].

For `O=C1C(I)=CC(=C(c2cc(I)c(O)c(I)c2)c2ccccc2C(=O)O)C=C1I`, the Potency result in experiment [1], in [2], in experiment [3], in experiment [4], in experiment [5] and in experiment [6] was “inactive” throughout. In addition, the Potency result in [7], in experiment [8], in experiment [9], in experiment [10], in [11] and in [12] was “inactive” in each case. Moreover, the Potency entry in experiment [13], in experiment [14], in experiment [15], in [16], in experiment [17] and in [18] was “inactive” throughout. Also, the Potency entry in experiment [19] and in [20] was “inactive” each time.

`CC(=O)NC1[C@H]([C@H](O)[C@H](O)CO)OC(C(=O)O)=C[C@H]1N=C(N)N` (stereo not given in full): the Potency result in [1], in [2], in [3], in experiment [4], in experiment [5] and in experiment [6] was “inactive” each time. For the same molecule, the Potency result in experiment [7], in [8], in experiment [9], in experiment [10], in experiment [11] and in experiment [12] was “inactive” throughout. Moreover, the Potency result in experiment [13], in experiment [14], in experiment [15], in [16], in experiment [17] and in experiment [18] was “inactive” in each case. The Potency entry in experiment [19] and in experiment [20] was “inactive” throughout.

`OCCN1CC(O)C(O)C(O)C1CO` (stereo not given): the Potency result in experiment [1], in experiment [2], in experiment [3], in experiment [4], in experiment [5] and in experiment [6] was “inactive” throughout. In addition, the Potency result in experiment [7], in [8], in experiment [9], in experiment [10], in [11] and in experiment [12] was “inactive” throughout. Further, the Potency entry in experiment [13], in experiment [14], in experiment [15], in experiment [16], in experiment [17] and in experiment [18] was “inactive” throughout. Moreover, the Potency entry in [19] and in [20] was “inactive” each time.

As to `OC[C@@H]1O[C@](CO)(O[C@H]2O[C@H](CO)[C@@H](O)[C@H](O)[C@H]2O)[C@H](O)[C@H]1O`, the Potency result in [1], in experiment [2], in experiment [3], in experiment [4], in experiment [5] and in [6] was “inactive” each time. Further, the Potency entry in [7], in [8], in [9], in experiment [10], in [11] and in [12] was “inactive” throughout. The Potency result in [13], in [14], in experiment [15], in experiment [16], in experiment [17] and in experiment [18] was “inactive” each time. The Potency result in experiment [19] and in experiment [20] was “inactive” each time.
